The panel holds about 83,000 compounds, 20% with a hit somewhere; the sample as a whole holds those more often.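 Percent growth is the endpoint: 0 to 100 indicates growth inhibition (40 means 60% inhibition), 0 means no net growth, and negative values indicate cell death.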 A number with no mark means an inactive call. Calls of active or inactive are those of the source. The calls were made as follows: active = growth percent below 10; inactive = the rest.

Some test systems named below: SK-MEL-2 melanoma; EKVX NSCLC; SN12C renal; UO-31 renal; TK-10 renal; ACHN renal; CAKI-1 renal; A498 renal; CCRF-CEM leukemia; MOLT-4 leukemia.
Experiment in all cases: NCI-60 one-dose screen, 48 h (100 = growth as untreated, 0 = no growth, -100 = all killed)
Common to all, as to settings: 10 µM unless noted

With `O=c1[nH]c(Cc2nc3ccccc3s2)nc2cc(Br)ccc12`, the growth was 57.5% with SK-MEL-2 melanoma; 87.5% in the assay on EKVX NSCLC; 81.3% in the assay on SN12C renal; 37.3% with UO-31 renal; 94.3% with TK-10 renal; 35.9% in the assay with ACHN renal. Further, the growth with CAKI-1 renal was 58.7%; in the assay with A498 renal it was 95.7%; in the assay on CCRF-CEM leukemia, 56.2%; in the assay on MOLT-4 leukemia it was 59%.

As to `COC1=CC(c2ccc[nH]2)=N/C1=C\c1[nH]c(C)c(C)c1CCC(=O)OCc1ccccc1`, the growth in the assay with SK-MEL-2 melanoma is -28.9% (active); in the assay on EKVX NSCLC, -22.1% (active); in the assay with SN12C renal, -30% (active); with UO-31 renal it was -77.1% (active); in the assay on TK-10 renal, -0.0887% (active); in the assay on ACHN renal, -39.5% (active). The growth in the assay with CAKI-1 renal was -23.5% (active); in the assay with A498 renal, -19.8% (active); in the assay on CCRF-CEM leukemia, 0.65% (active); in the assay on MOLT-4 leukemia, -23.7% (active).

`CCC(=C(c1ccc(OCCN2CCCCC2)cc1)c1ccc(OCCN2CCCCC2)cc1)c1ccc(Cl)cc1`: the growth in the assay with SK-MEL-2 melanoma is -76.1% (active); in the assay on EKVX NSCLC, -82.1% (active); in the assay with SN12C renal, -94.9% (active); with UO-31 renal, -94.5% (active); in the assay on TK-10 renal, -84.7% (active); in the assay with ACHN renal, -99.7% (active). Further, the growth with CAKI-1 renal was -95.6% (active); in the assay on A498 renal, -81.4% (active); in the assay on CCRF-CEM leukemia, -74.4% (active); in the assay with MOLT-4 leukemia, -68.2% (active).

As to `N#C/C(=C\c1c(-c2ccccc2)[nH]c2ccccc12)C(N)=O`, the growth in the assay on SK-MEL-2 melanoma was 111%; in the assay with EKVX NSCLC, 83.7%; in the assay on SN12C renal, 94.2%; with UO-31 renal, 93.4%; in the assay on TK-10 renal, 124%; with ACHN renal, 88.8%. Moreover, the growth is 63.2% in the assay with CAKI-1 renal, 73.7% in the assay on A498 renal, 66.1% with CCRF-CEM leukemia and 61.6% in the assay with MOLT-4 leukemia.

`CC(C)C1=NOC(=O)C1=Cc1cn(-c2ccccc2)nc1-c1ccc(F)cc1`: the growth in the assay on SK-MEL-2 melanoma is 94.6%; in the assay on EKVX NSCLC, 97.2%; with SN12C renal, 62.8%; with UO-31 renal, 74.2%; in the assay with TK-10 renal, 75.2%; in the assay with ACHN renal it was 71.4%. Also, the growth is 62.2% in the assay with CAKI-1 renal, 82.2% in the assay with A498 renal, 10.7% with CCRF-CEM leukemia and 17.8% with MOLT-4 leukemia.

As for `c1cnc2c(-c3nc4ccc5[nH]ncc5c4c4c3CCCC4)c[nH]c2c1`, the growth was 58.5% in the assay on SK-MEL-2 melanoma; 49.5% with EKVX NSCLC; 27.4% with SN12C renal; 43.7% in the assay with UO-31 renal; 50.1% in the assay with TK-10 renal; 27.1% in the assay with ACHN renal. Besides, the growth with CAKI-1 renal is 57%; with A498 renal it was 64.2%; with CCRF-CEM leukemia, 11.4%; in the assay with MOLT-4 leukemia it was 5.62% (active).

Turning to `COc1cc(OC)c(NC(=O)c2cc3ccccc3cc2O)cc1Cl`, the growth in the assay with SK-MEL-2 melanoma is 15.4%; in the assay on EKVX NSCLC, 38.4%; in the assay on SN12C renal, 28.1%; in the assay on UO-31 renal it was -10.7% (active); in the assay with TK-10 renal, 32.8%; in the assay on ACHN renal, 22.7%. Moreover, the growth is 6.59% (active) in the assay on CAKI-1 renal, 18.8% in the assay with A498 renal, 26.9% in the assay on CCRF-CEM leukemia and 26.9% with MOLT-4 leukemia.

`Cc1cc(N2CCN(CC(=O)Nc3ccc4c(ccn4C)c3)CC2)nc(N2CCCCCC2)n1`: the growth in the assay with SK-MEL-2 melanoma is 92.1%; in the assay with EKVX NSCLC, 86.2%; with SN12C renal, 98%; with UO-31 renal it was 67.1%; in the assay with TK-10 renal it was 87.2%; in the assay with ACHN renal it was 88.4%. For the same compound, the growth was 84.6% in the assay with CAKI-1 renal, 46.3% in the assay on A498 renal, 35.3% in the assay on CCRF-CEM leukemia and 85.3% in the assay on MOLT-4 leukemia.

For `COc1ccc(OC)c(/C=N/Nc2ncnc3c2c(C)nn3C)c1`, the growth was 105% in the assay with SK-MEL-2 melanoma; 94.8% with EKVX NSCLC; 91.4% in the assay with SN12C renal; 82.9% with UO-31 renal; 105% in the assay with TK-10 renal; 105% in the assay with ACHN renal. For the same compound, the growth with CAKI-1 renal is 98.7%; with A498 renal, 64.4%; with CCRF-CEM leukemia, 103%; in the assay with MOLT-4 leukemia, 93.9%.

With `CCCCCN1C(=O)/C(=c2\sc3n(c2=O)C2C(NN=3)N(CC)C(=O)N2CC)c2ccccc21` (stereo not given), the growth in the assay with SK-MEL-2 melanoma is 21.3%; with EKVX NSCLC, 26.3%; in the assay with SN12C renal it was -50.5% (active); in the assay with UO-31 renal it was -40.8% (active); in the assay on TK-10 renal it was 19.9%; in the assay with ACHN renal, 2.83% (active). Besides, the growth with CAKI-1 renal was 7.55% (active); in the assay with A498 renal, -27.8% (active); in the assay with CCRF-CEM leukemia, -15.6% (active); with MOLT-4 leukemia, 4.79% (active).

As to `c1ccc(Cn2cc3c(c2)-c2oncc2CC3)cc1`, the growth in the assay with SK-MEL-2 melanoma is 53.9%; with EKVX NSCLC it was 41.4%; with SN12C renal it was 47.8%; in the assay with UO-31 renal, 41.6%; in the assay on TK-10 renal, 77.1%; in the assay with ACHN renal, 56.7%. Also, the growth in the assay with CAKI-1 renal was 47%; in the assay on A498 renal it was 44.6%; in the assay with CCRF-CEM leukemia it was 6.94% (active); in the assay on MOLT-4 leukemia, 53.6%.

As for `CCN(CC)CCn1c2ccc(O)cc2c2sc3cc(O)ccc3c(=O)c21`, the growth in the assay on SK-MEL-2 melanoma was 57.9%; with EKVX NSCLC, 48.8%; with SN12C renal, 20.9%; in the assay on UO-31 renal, 26%; in the assay with TK-10 renal, 64.9%; with ACHN renal, 3.32% (active). Further, the growth with CAKI-1 renal is 43.5%; with A498 renal it was 41.6%; in the assay with CCRF-CEM leukemia it was 14.6%; in the assay on MOLT-4 leukemia, 9.25% (active).

`Cc1ccc(C)n1-c1ccccc1-n1c(C)ccc1C`: the growth with SK-MEL-2 melanoma is 108%; in the assay on EKVX NSCLC, 92.5%; with SN12C renal it was 93.5%; in the assay with UO-31 renal, 98.1%; with TK-10 renal it was 128%; with ACHN renal, 102%. The growth is 71.7% in the assay with CAKI-1 renal, 97.9% in the assay with A498 renal, 124% in the assay with CCRF-CEM leukemia and 78.7% in the assay on MOLT-4 leukemia.

The values are drawn from PubChem BioAssay (NCI).
